Measured values: PubChem BioAssay (Tox21)
Records with an inconclusive call do not appear. Activity calls are given as the source filed them. The call rests on the fitted dose curve; in most records, active means well fitted cell-killing curve with a large enough effect in the repeat runs; inconclusive means weak or mixed curves, or effect the other way; inactive means flat fitted curve, though single readings scatter.

Assay: qHTS RealTime-Glo MT Cell Viability Assay in HEK293 cells - 40 hour (AID 1224874); further: nearly all actives have a fitted effect of over 50% in size
Settings: RealTime-Glo luminescence; max response: active compounds read low
Source text: U.S. Tox21 Program National Center for Advancing Translational Sciences [NCATS] NIH Chemical Genomics Center [NCGC] U.S. Environmental Protection Agency [EPA] National Institutes of Environmental Health Sciences [NIEHS] National Toxicology Program [NTP] U.S. Food and Drug Administration [FDA] Tox21 Assay Overview: Measure of cell viability is critical in the cell-base assay. Analysis of cell viability is necessary for the characterization of cell responses to cytotoxic drugs and environmental stress. A RealTime-Glo MT Cell Viability Assay to monitor cell viability in real time of continues cell culture during 40 hours of compound treatment was used to screen Tox21 10K library compounds in Hek293 cells. The RealTime-Glo MT Cell Viability Assay is a nonlytic, homogeneous, bioluminescent method to measure cell viability in real time using a simple, plate-based method. The assay involves adding NanoLuc luciferase and a cell-permeant prosubstrate to cells in culture. Viable cells reduce the proprietary prosubstrate to generate a substrate for NanoLuc luciferase. This substrate diffuses from cells into the surrounding culture medium, where it is rapidly used by the NanoLuc Enzyme to produce a luminescent signal. The signal correlates with the number of viable cells, making the assay well suited for cytotoxicity studies.
Tox21 Assay Protocol Summary: The mixture of Hek293 cell suspension and reagents were dispensed at 600cells/6 ul/well in 1536-well tissue culture treated black solid bottom plates using a Multidrop dispenser. After the assay plates were incubated at a 37 C/5% CO2 incubator for 5 hours, 23 nL of compounds dissolved in DMSO, positive and negative controls was transferred to the assay plate by a pintool work station. The plates were incubated at 37 C for 40 hours. The luminescence intensity were measured at 0h, 8h, 16h, 24h, 32h and 40h time points using ViewLux plate reader during compound treatment.
On the % scale 0 is the no-effect control and ±100 the full control effect; potency means the concentration at half of the fitted maximal effect.

SMILES | max response | Potency
NCc1ccccc1 | 2.09% (inactive) | –
CC[C@@H]1C[C@H](N(Cc2cc(C(F)(F)F)cc(C(F)(F)F)c2)C(C)=O)c2cc(C(F)(F)F)ccc2N1C(=O)OC(C)C | -22.8% (inactive) | –
FC(F)(F)C(F)(F)C(F)(F)C(F)(F)C(F)(F)C(F)(F)CCI | -0.265% (inactive) | –
c1ccc(CNCc2ccccc2)cc1 | -7.12% (inactive) | –
COCCO | 11.8% (inactive) | –
CCCC(=O)OCC | 20% (inactive) | –
CC(C)(C)c1cc(O)c(C(C)(C)C)cc1O | – | 30.9 µM (active)
Cc1nc2ccccc2n1Cc1ccc(Cl)cc1 | – | 1.69 µM (active)
CC(O)C1CCCCC1 (stereo not given) | 3.26% (inactive) | –
O=C(/C=C/c1ccc(O)c(O)c1)O[C@@H]1C[C@](O)(C(=O)O)C[C@@H](O)[C@H]1O | -3.27% (inactive) | –
Cc1occc1S | 3.01% (inactive) | –
CCOc1cc(OCC)c(C(=O)CCC(=O)O)cc1OCC | 3.3% (inactive) | –
N#Cc1c(F)cccc1F | -15.1% (inactive) | –
CCCCCCCCCC(=O)OCC | -6.56% (inactive) | –
CN(C)CC/C=C1\c2ccccc2COc2ccccc21 | 3.53% (inactive) | –
CN1CCC(OC(c2ccccc2)c2ccccc2)CC1 | -5.84% (inactive) | –
CCN1CCC[C@H]1CNC(=O)c1c(OC)ccc(Br)c1OC | 12.2% (inactive) | –
CCOC(=O)CC(C)C | 6.18% (inactive) | –
CCCc1ccccc1 | 0.274% (inactive) | –
CCCCCCCCCCCCCCCBr | -1.7% (inactive) | –

SMILES | max response | Potency
CC1CCc2cc(F)cc3c(=O)c(C(=O)O)cn1c23 (stereo not given) | 7.68% (inactive) | –
CCOc1ccc2[nH]cc(C(=O)NCc3ccccc3)c(=O)c2n1 | -23.2% (inactive) | –
CCOC(=O)C1=NN(c2ccccc2)C(=O)C1 | 1.57% (inactive) | –
CC(C(=O)O)c1ccc(C(=O)c2ccccc2)s1 (stereo not given) | 4.65% (inactive) | –
COC(Cc1ccccc1)OC | 17.4% (inactive) | –
CC(=O)c1c(C)c([N+](=O)[O-])c(C(C)(C)C)c([N+](=O)[O-])c1C | -9.27% (inactive) | –
Oc1ccc(O)c2c(O)cccc12 | -0.428% (inactive) | –
CCC(=O)OC(C)(C)C1CC=C(C)CC1 (stereo not given) | -0.19% (inactive) | –
O=C1c2cccc(O)c2C(=O)c2c(O)cc(CO)cc21 | 29.8% (inactive) | –
CC1=CC(=O)/C(=C(/C)O)C(=O)O1 | 16.6% (inactive) | –
O=S(=O)(O)c1ccc(O)c2ncccc12 | 27.2% (inactive) | –
CC(C)=CCCC(C)CC=O (stereo not given) | -1.27% (inactive) | –
CC(C)c1ccccc1C(C)C | -23.5% (inactive) | –
SC1CCCC1 | 8.94% (inactive) | –
CNS(=O)(=O)Cc1ccc2[nH]cc(CCN(C)C)c2c1 | 2.61% (inactive) | –
CC(=O)OCCc1ccccc1 | 10.1% (inactive) | –
CCCCCOC(=O)c1ccc(O)cc1 | – | 44.2 µM (active)
CN(C)C/C=C(/c1ccc(Br)cc1)c1cccnc1 | 2.35% (inactive) | –
CCN(CC)CCOc1ccc2c(c1)C(=O)c1cc(OCCN(CC)CC)ccc1-2 | – | 15.1 µM (active)
CC(C(=O)O)c1ccc(-c2ccccc2)c(F)c1 (stereo not given) | -0.192% (inactive) | –
